VDR inh – Inhibitors of the vitamin D receptor (VDR): qHTS. Vitamin D3 receptor (Homo sapiens), P11473. VDR-SRC2-3 peptide fluorescence polarization, 2 h. Potency, µM, for the others: max response, negative = inhibition, actives largely listed as inhibitors. 400,000 tested, 0.93% active; also: % is scaled to controls: 0 for no effect and ±100 for the full control effect
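Reagent solutions, kept cold and dark, are dispensed first; compounds are then pinned in at 23 nl, plates briefly spun, and incubated 2 h at ambient temperature. Inhibition of VDR–SRC2-3 peptide binding is read by fluorescence polarization.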
HP1b chromo inh – HTS for Inhibitors of HP1-beta Chromodomain Interactions with Methylated Histone Tails. AlphaScreen HP1-beta / biotin-H3K9me3 peptide binding. 390,000 tested, 0.56% active. AID 540317, 2011. Potency, µM (titrated, usually from 114 µM), for inactives: at the highest dose activity change, negative = inhibition, most hits filed as inhibitors. Chromobox protein homolog 1 (Homo sapiens), P83916; also: nearly all actives have a fitted effect of over 70% in size
Target sequence (P83916 whole entry, looked up): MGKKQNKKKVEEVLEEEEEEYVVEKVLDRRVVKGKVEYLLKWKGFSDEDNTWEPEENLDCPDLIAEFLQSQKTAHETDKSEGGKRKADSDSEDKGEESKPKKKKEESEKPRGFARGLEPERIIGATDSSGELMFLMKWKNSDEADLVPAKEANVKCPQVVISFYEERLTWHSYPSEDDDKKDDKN
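Compound inhibition of the preformed complex between 50 nM HP1-beta and 50 nM biotinylated H3K9me3 peptide was read by AlphaScreen. Buffer was PBS pH 7.4 with 0.01% Tween-20. Incubations ran 30 min at room temperature, with 10 ug/mL donor/acceptor beads.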
PLK1 PBD block – qHTS for Inhibitors of PLK1-PDB (polo-like kinase 1 - polo-box domain): Primary Screen; 360,000 tested, 2.8% active; Serine/threonine-protein kinase PLK1 (Homo sapiens), P53350; Potency, µM, for inactives: max response, negative = inhibition, actives largely listed as inhibitors; Plk1 PBD binding of FITC phosphopeptide, fluorescence polarization; AID 720504, 2013; also: series mostly up to about 57 µM; % is scaled to controls: 0 for no effect and ±100 for the full control effect; nearly all actives have a fitted effect of over 65% in size
JMJD2A Tudor inh – qHTS Assay for Inhibitors of JMJD2A-Tudor Domain; AlphaScreen JMJD2A-Tudor / H3K4me3 peptide binding; Potency, µM (top dose mostly 114 µM), inactives show top-dose activity change, negative = inhibition, actives largely listed as inhibitors; 390,000 tested, 4.4% active; Lysine-specific demethylase 4A (Homo sapiens), O75164; also: % is scaled to controls: 0 for no effect and ±100 for the full control effect; nearly all actives have a fitted effect of over 50% in size
BAZ2B inh – qHTS Assay for Inhibitors of BAZ2B; Bromodomain adjacent to zinc finger domain protein 2B (Homo sapiens), Q9UIF8; AlphaScreen BAZ2B-H3K14Ac peptide displacement; Potency, µM (series often up to 114 µM), for the others: at the highest dose activity change, negative = inhibition, hits mostly inhibitors; 360,000 tested, 4.4% active; also: % is scaled to controls: 0 for no effect and ±100 for the full control effect; nearly all actives have a fitted effect of over 60% in size
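Complex of BAZ2B and biotin-H3K14Ac (50 nM apiece) forms over 30 min at RT, then faces library compounds up to 110 uM for another 30 min; AlphaScreen beads added, 20 min dark incubation, luminescence read.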
L3MBTL1 inh – qHTS Assay for the Inhibitors of L3MBTL1. Lethal(3)malignant brain tumor-like protein 1 (Homo sapiens), Q9Y468. AlphaScreen L3MBTL1–H3K9me1 peptide binding. Potency, µM (series often up to 57.1 µM), inactives show at the top dose activity, negative = inhibition, usual class: inhibitors. 230,000 tested, 0.66% active. AID 485360, 2010; also: % is scaled to controls: 0 for no effect and ±100 for the full control effect; nearly all actives have a fitted effect of over 60% in size
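AlphaScreen proximity signal between nickel-chelate acceptor and streptavidin donor beads (final 10 ug/mL) reports binding of 50 nM L3MBTL1 to 75 nM biotin-H3 K9me1 peptide; complex incubated with compounds 30 min at room temperature; cefsulodin titration as control.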
An asterisk follows results filed as active; u = inconclusive; x = not tested or not shown; [ ] = another dose, or the depositor's remark. Shown are actives, neighbours in structure and some others; about 6.9% of the full set was active somewhere. Calls follow the shape of the dose curve; as a rule, active = well fitted curve in the direction sought with a large enough effect; inconclusive = small, poorly fitted or top-dose-only effect, or another doubt; inactive = no such curve, though single readings can be large; an effect the other way counts as inactive or inconclusive. Potency is read from the fitted curve at half-maximal effect.

SMILES	VDR inh	HP1b chromo inh	PLK1 PBD block	JMJD2A Tudor inh	BAZ2B inh	L3MBTL1 inh
Cc1ccc(C(=O)O)cc1-c1ccc(/C=C2/NC(=O)N(c3ccccc3)C2=O)o1	-1%	u	u	50µM*	32µM*	x
CNC(=S)N1CCC(NC(=O)C23CC4CC(CC(C4)C2)C3)CC1	u	-4%	8.4µM*	-26%[11.4 µM]	-7%	-1%
N#C/C(=C(/O)c1ccccc1F)c1nc2cc(C(F)(F)F)ccc2s1	-2%	u	27µM*	u	1%	-2%
CCN1CCN(Cc2oc(CO)cc(=O)c2O)CC1	13%	13%	-6%	13µM*	50µM*	x
Cn1cc(-c2nc3cnc(N4CCNCC4)nc3n(Cc3ccc(F)cc3)c2=O)c2ccccc21	49%	x	x	x	x	x
Cc1ccc(/C=N/n2c(C3CCCCC3)n[nH]c2=S)cc1	-14%	-20%	u	u	3%	x
COc1ccccc1NCC(O)Cn1c2ccccc2c2ccccc21 (stereo unspecified)	10%	u	-1%	40µM*	40µM*	x
Cc1cc(Br)ccc1N=C1NC(=O)CS1	-5%	-7%	27µM*	-10%	-22%	-10%
O=C(c1cccc(S(=O)(=O)N2CCCCC2)c1)N1CCN(c2ccccc2)CC1	-12%	-5%	-5%	-21%	-24%	x
COc1ccc(N(CC(=O)N2CCOCC2)S(C)(=O)=O)c(OC)c1	u	-10%	21µM*	u	u	-1%
CCOc1ccc(/C=C/C(=O)Nc2ccc3nc(N(CC)CC)cc(C)c3c2)cc1OC	-11%	3%	x	-31%	-23%	x
CN(C)c1cc2c3ccccc3n(C)c2cc1N	-9%	45µM*	-19%	32µM*	x	x
CC(C)c1nc(SCC(=O)Nc2ccc3c(c2)OCCO3)n[nH]1	-14%	36%	-13%	-10%	5%	x
c1c2c(cc3sc(N4CCOCC4)nc13)OCO2	u	u	27µM*	u	-9%	-1%
CCCC(=O)NC(c1ccco1)c1cc(Cl)c2cccnc2c1O (stereo unspecified)	3%	55%	-8%	-24%	50µM*	x
COC(CNC(=O)c1cc(C)nn1-c1ccccc1)OC	-12%	-10%	24µM*	-13%[57.1 µM]	9%	x
COc1ccc(C2/C(=C(\O)c3ccc4c(c3)OCCO4)C(=O)C(=O)N2c2nc(C)c(C(C)=O)s2)cc1 (stereo unspecified)	-12%	7%	-24%	-28%	u	x
CCc1ccc(CNc2ccc3c(c2)ncn3C)cc1	-4%	u	-10%	u	45µM*	-8%
CCC1=NN(C(=O)c2ccc(Br)cc2)C(O)(c2ccccc2)C1 (stereo unspecified)	-11%	18%	-1%	-32%	50µM*	-29%
COc1ccc(CNC(=O)CN(C(=O)CCC(=O)Nc2nccs2)c2cccc(C)c2)cc1	6%	3%	0%	-11%	2%	x
Cc1nonc1NC(=O)OC1CCCCC1	8%	10%	-15%	-13%	-7%	-2%
O=c1[nH]c(-c2ccccc2O)nc2ccccc12	-5%	x	x	x	x	x

High-throughput results as filed in PubChem.
